Screening data from PubChem BioAssay.
Hits are enriched below; roughly 6.8% of the tested compounds scored in any of these assays.
NADH enzymes: inhibitors of PK/LDH coupling enzymes, profiling panel, artefact control, biochemical, MLSMR library | coupled PK/LDH NADH assays, four targets | IC50, µM (top dose mostly 10 µM), without a hit: at the highest dose inhibition | hit rate 0.02% among 65,000;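 active = single-dose screening hits from any of four coupled enzyme assays that gave an IC50 when retested across doses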;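 also: the DPM-DC format reads NADH fluorescence rather than 340 nm absorbance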
Spn MK inh: S. pneumoniae MK inhibitors, primary screen, biochemical, PK/LDH-coupled NADH absorbance; mevalonate kinase [Streptococcus pneumoniae D39]; purified MK, PK/LDH-coupled NADH absorbance 340 nm; hit rate 0.48% among 65,000; inhibition, % at 10 µM;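 active = ranked among the strongest by inhibition in the single 10 µM screen, a fixed top-ranked set picked for dose follow-up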
Abs 340nm: compound light absorbance at 340 nm, profiling panel, artefact control, biochemical, MLSMR library, data from PS, PMK, MK assays | compound absorbance at 340 nm, fold over control | fold change at 10 µM | 65,000 tested, under 10 active;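 active = at 10 µM dose, initial 340 nm absorbance at least 2 fold that of control wells; inactive = change under 2 fold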;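 also: initial absorbance extrapolated from kinetic A340 decline of NADH oxidation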
Spn PMK inh: S. pneumoniae PMK inhibitors, primary screen, biochemical, mevalonate pathway, pilot trial included | phosphomevalonate kinase (Streptococcus pneumoniae D39) | purified PMK, PK/LDH-coupled NADH absorbance 340 nm | inhibition, % at 10 µM | hit rate 0.49% among 65,000;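 active = top-ranked compounds by inhibition in the single 10 µM screen, taking a fixed number of the strongest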;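 also: 0% = full reaction with DMSO carrier and 100% = background rate without enzyme reaction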
Spn DPM-DC inh: S. pneumoniae DPM-DC inhibitors, primary screen, biochemical, PK/LDH-coupled NADH fluorescence. diphosphomevalonate decarboxylase (Streptococcus pneumoniae D39). purified DPM-DC. calls only at 10 µM. hit rate 0.49% among 65,000. AID 556, 2006;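 active = the 320 compounds with the highest percent inhibition in the single-dose primary screen, excluding strongly autofluorescent ones, cut at about 32% in these data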;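 also: kinetic rate of NADH fluorescence loss reporting ADP formed by the decarboxylase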
Autofluor 339: intrinsic fluorescence of library compounds, ex339/em460 – biochemical, MLSMR library, data from DPM-DC assay, artefact control, profiling panel. fluorescence fold increase at 10 µM. hit rate 5.5% among 65,000. AID 709, 2007. compound autofluorescence, ex339/em460 nm, NADH buffer; active compounds read high; 1 = no-compound wells, NADH background;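 active = at 10 µM, mean starting fluorescence two-fold or more over control wells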;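 also: signal is the first read of a kinetic run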
An asterisk follows results filed as active; i = inactive; x = not tested or not shown; + = active, no number; [ ] = remark or other dose.

SMILES	NADH enzymes	Spn MK inh	Abs 340nm	Spn PMK inh	Spn DPM-DC inh	Autofluor 339
CCOC(=O)c1sc2nc(CC(=O)OC)nc(NCC(=O)OC)c2c1C	12%	9	1.1	14	x	3.7*
Cc1cccc(-n2ncc(C#N)c2N)c1	2%	8	1	4	i	1
CN(C)S(=O)(=O)c1ccc(C(=O)Nc2ccnn2C2CCCCC2)cc1	3%	0	0.99	9	i	0.99
COc1ccc(-n2c(SCc3nnc(-c4ccccc4)o3)nnc2-c2ccccc2)cc1	9%	2	0.99	26*	i	1.1
O=C(O)c1cc(NCc2cccs2)ccc1N1CCOCC1	5%	9	1	4	i	2.4*
COc1nc(N2CCCC2)nc(-n2cc(-c3ccccc3)nn2)n1	4%	0	0.99	13	i	1.1
CCN(CC)CCCNc1oc(-c2cccc(Cl)c2)nc1C#N	5%	15	1	16	x	3*
COc1cc(=O)n(C)c2cc(N(C)C)ccc12	9%	12	1.1	6	x	4*
COc1cc(C2c3c(oc4ccccc4c3=O)C(=O)N2Cc2ccncc2)ccc1O (stereo not drawn)	3%	2	1	6	i	1.1
CC(C)OCCCNC(=O)CN1C(=O)CC(C)(C)S(=O)(=O)c2ccccc21	17%	44*	1	0	i	0.94
Cc1cccc(N(CC(=O)NCc2ccc3c(c2)OCO3)C(=O)CCC(=O)Nc2ccccn2)c1	6%	6	0.98	9	i	1.1
Cc1cccc(NC(=O)Cn2cnc3sc(C)c(S(=O)(=O)N4CCC(C)CC4)c3c2=O)n1	7%	14	1	6	i	1.1
CCN(CC)C(=O)CSc1nc2ccccc2c(=O)n1CCC(=O)NCc1ccc(F)cc1	3%	5	1	21	i	1
N#CC1=C(N)N(c2ccc(Oc3ccccc3)cc2)C(=O)C1	3%	2	0.99	12	i	1
COC(=O)c1[nH]c2cccc(OC)c2c1NC(=O)CCN1CCN(c2cccc(Cl)c2)CC1	12%	9	1	13	i	2.6*
COC(=O)c1cc(NS(=O)(=O)c2ccc3c(c2)CCC(=O)N3)cc(C(=O)OC)c1	7%	0	0.98	16	i	1.5
COc1ccc(NC(=O)c2oc3ccccc3c2NC(=O)c2ccco2)c(OC)c1	5%	0	1.1	9	x	5.1*
Cc1ccc2nc3ccc(N4CCCC4)nn3c(=O)c2c1	5%	0	1.1	16	i	1.6
COc1cccc(NC(=O)Cn2c(SCC(=O)N3CCOCC3)nc3ccccc32)c1	4%	9	1	3	i	1.1
C=C(C)COc1ccc2c(C)c(C)c(=O)oc2c1OCC(=C)C	5%	9	1.1	0	x	2.1*
Cc1cc(=O)oc2c(CN3CCC(C)CC3)c(O)c(Cl)cc12	4%	0	1.1	7	x	2.3*
CCCCN(Cc1cc2cc(OC)ccc2[nH]c1=O)C(=O)c1ccccn1	3%	10	1	9	x	2.5*
COc1ccc2nc(Nc3nc(C)c(C(C)=O)s3)sc2c1	7%	9	1	11	i	2*
CCOc1ccc(-c2nc(C#N)c(NCC(C)C)o2)cc1	5%	0	1	9	x	2.4*
CC(NC(=O)Cc1ccc(F)cc1)C(c1cccs1)N1CCN(C)CC1 (stereo not drawn)	6%	0	1	19	i	1
SMILES	NADH enzymes	Spn MK inh	Abs 340nm	Spn PMK inh	Spn DPM-DC inh	Autofluor 339
COCc1cc(C)[nH]c(=O)c1C#N	2%	4	1.1	0	x	2.2*
COc1ccc(NS(=O)(=O)c2coc(C(N)=O)c2)cc1Cl	5%	7	0.99	9	i	1
CCCCNC(=O)c1cc2c(=O)n3cccc(C)c3nc2n(CCN2CCOCC2)c1=N	3%	4	1.1	1	x	3.8*
CSc1nnc(-c2ccc(O)cc2)n1C	5%	0	1	16	i	1
CCCCC(=O)Nc1nn(C)c2nc3c(C)cccc3cc12	12%	10	1	15	i	2.4*
Cc1cnc(-c2nnc(N(C)C(=O)C3CCOC3)s2)cn1 (stereo not drawn)	8%	7	1.1	5	i	2*
CC1CCCC(C)N1c1nnc(N)s1 (stereo not drawn)	13%	14	1	19	i	1
CC(=O)Nc1ccc2nc(-c3cccnc3)[nH]c2c1	4%	8	1.1	0	i	1.3
O=C1CC(c2ccc(F)cc2)Cc2nc(N3CCc4ccccc43)ncc21 (stereo not drawn)	13%	7	1.1	19	x	3.8*
NC(N)=NC(=O)c1nc(Cl)c(N)nc1N	8%	11	1	11	i	2*
Cc1cc(C)n(-c2nc(NCC3CCCO3)c3c4c(sc3n2)COC(C)(C)C4)n1 (stereo not drawn)	8%	7	1.1	9	x	3.7*
Cc1cc(C)c2c(n1)nn1c(N3CCN(c4ccccc4)CC3)cc(C)nc21	20%	10	0.99	2	+	3.2*
CC1(C)CC(=O)c2cc(OCC(=O)O)ccc2O1	7%	0	1	14	x	4.8*
CCCCOn1c(C)c(C(=O)OCC)c2c3nonc3ccc21	2%	0	0.99	14	i	2.6*
COc1ccc(C)cc1NC(=O)c1cc2c(C)nc3ccccc3c2o1	7%	8	1.1	6	x	5*
CC1(C)Cc2nc3sc4c(SCC(=O)NCc5ccco5)ncnc4c3cc2CO1	0%	0	1.1	1	i	1.1
Cc1cccc(S(=O)(=O)C(C#N)c2nc3ccccc3nc2N2CCOCC2)c1 (stereo not drawn)	4%	6	1	7	i	1.4
N#Cc1nc(-c2ccccc2Cl)oc1N1CCCCC1	3%	3	1	6	i	2
CCOC(=O)C1CCN(Cc2nc3ccc(Cl)cc3n2CCO)CC1	10%	8	0.99	22	i	1.1
COc1ccc2cc(CN(C(=O)Nc3ccccc3)C3CCCC3)c(=O)[nH]c2c1	7%	5	1.1	16	i	1.1
O=S(=O)(c1cccc2nsnc12)N1CCc2ccccc21	5%	0	1	16	i	1
COc1cccc(C2c3c(oc4ccc(Cl)cc4c3=O)C(=O)N2c2cc(C)on2)c1OC (stereo not drawn)	4%	1	1.1	10	i	1
CCOc1cc(NC(=O)c2ccco2)c(OCC)cc1NC(=O)c1cc(OC)c(OC)c(OC)c1	5%	7	1.1	3	x	4*
COc1cc(C2Nc3cccc4cccc(c34)N2)ccc1OC(C)=O	7%	8	1.1	12	i	1.5
